Sampled rows, rich in hits. Any-hit rate of the full collection: about 5.1%.
NPSR antag: antagonists of human neuropeptide S receptor cAMP signaling; Potency, µM (series often up to 38.3 µM), usual class: inhibitors; 220,000 tested, 1% active; CHO-NPSR cells, cAMP TR-FRET, antagonist mode; Q6W5P4; further: nearly all actives have a fitted effect of over 50% in size
KDM4E inh: blocks human JMJD2E demethylase activity; AID 2147; Potency, µM (series often up to 57.1 µM), actives largely listed as inhibitors; 230,000 tested, 1.6% active; B2RXH2; JMJD2E catalytic domain, FDH-coupled NADH fluorescence (FDH is formaldehyde dehydrogenase); further: nearly all actives have a fitted effect of over 50% in size
Target sequence (B2RXH2 1-337 limits assumed): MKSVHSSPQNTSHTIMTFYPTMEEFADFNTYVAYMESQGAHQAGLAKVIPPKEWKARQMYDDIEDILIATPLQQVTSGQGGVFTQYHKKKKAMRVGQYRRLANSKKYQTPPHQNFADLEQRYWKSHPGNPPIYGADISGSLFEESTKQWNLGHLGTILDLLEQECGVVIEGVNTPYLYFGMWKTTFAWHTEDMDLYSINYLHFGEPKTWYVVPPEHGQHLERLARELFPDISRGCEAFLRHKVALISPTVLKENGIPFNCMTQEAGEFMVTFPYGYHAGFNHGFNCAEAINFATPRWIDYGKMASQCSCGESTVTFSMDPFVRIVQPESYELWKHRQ
Tau fluor counter: counter-screen for tau fibril formation inhibitors | tau K18 P301L Alexa594 fluorescence, heparin fibrillization | Potency, µM (series often up to 57.7 µM) | 280,000 tested, 0.93% active | AID 1463; further: nearly all actives have a fitted effect of over 55% in size
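Human tau K18 P301L (15 uM unlabeled, 0.24 uM Alexa 594-labeled) in 100 mM sodium acetate pH 7 with 20 uM heparin, 6 hr at 37 C. ThT 30 uM added, 1 hr ambient; Alexa 594 FP and total fluorescence read at 555/632 nm.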
Tau FP inhib: inhibitors of human tau fibril formation. P10636. K18 P301L tau heparin fibrillization, Alexa594 FP, 6 h. Potency, µM (titrated, usually from 57.7 µM), usual class: inhibitors. 280,000 tested, 0.39% active; further: nearly all actives have a fitted effect of over 55% in size
Target sequence (P10636 561-689 P618L limits assumed): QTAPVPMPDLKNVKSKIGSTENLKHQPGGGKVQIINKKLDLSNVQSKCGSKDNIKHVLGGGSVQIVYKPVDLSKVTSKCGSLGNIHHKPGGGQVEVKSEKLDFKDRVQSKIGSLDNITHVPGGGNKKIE
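Read-out: fluorescence polarization of Alexa 594-labeled tau (0.24 uM), 555 nm excitation, 632 nm emission. Mixtures held 15 uM unlabeled K18 P301L, compound and 20 uM heparin, pH 7 acetate buffer, incubated 6 hr at 37 C.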
Tau fibril ThT: tau fibrillization inhibition (ThT binding); recombinant tau K18 P301L (four-repeat tau fragment), heparin-induced fibrillization, ThT fluorescence; Potency, µM (top dose mostly 57.4 µM), hits mostly inhibitors; 270,000 tested, 2.1% active; AID 1460; P10636; further: nearly all actives have a fitted effect of over 55% in size
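Heparin-induced (20 uM) aggregation of recombinant human K18 P301L tau, 15 uM unlabeled with 0.24 uM labeled, pH 7 acetate buffer, 6 hr at 37 C with compound. Fibrils quantified by 30 uM ThT fluorescence after 1 hr ambient incubation.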
PNC assembly inh: blocks assembly of the perinucleolar compartment | PC3M PTB-GFP, PNC prevalence imaging, 16 h; stronger effect = lower value | activity change (PNC), negative = inhibition, % at 10 µM | 140,000 tested, 3.1% active | AID 2417;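 active means readout at or below -70, meaning at least 70% loss of cells showing the perinucleolar compartment, a nuclear body marking cancer cells; inconclusive means readout between -30 and a set limit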
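PC3M cells stably expressing PTB-GFP, 750–1000 cells/well, treated 16 h at 37 °C with compound (23 nl of library stock), in duplicate. After paraformaldehyde fixation and Hoechst stain, imaged at 20x; PNC prevalence scored by image analysis.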
A number is an active result; i = inactive; ? = inconclusive; nt = no result shown; ! = not confirmed by another sample; [ ] = remark or other dose. Unless noted, the call rests on the fitted dose curve; in most records, active means well fitted curve in the direction sought with a large enough effect; inconclusive means small, poorly fitted or top-dose-only effect, or another doubt; inactive means no such curve, though single readings can be large; an effect the other way counts as inactive or inconclusive.

SMILES	NPSR antag	KDM4E inh	Tau fluor counter	Tau FP inhib	Tau fibril ThT	PNC assembly inh
Cc1cccc(-n2ncc3c(Nc4ccc(C)c(Cl)c4)ncnc32)c1	nt	nt	?	8.9µM	i	nt
O=[N+]([O-])c1cc(S(=O)(=O)Nc2ccccc2)ccc1N1CCN(c2ccc(O)cc2)CC1	i	i	i	i	i	i
O=C(/C=C/c1ccc(Cl)cc1Cl)c1ccc[nH]1	i	i	i	i	?	nt
CC[n+]1c(/C=C/C=C/N(C(C)=O)c2ccccc2)sc2ccccc21	i	i	8.9µM[fluorescent]	?	11µM	i
c1ccc2c(c1)CC/C2=N/Nc1nc2ccccc2[nH]1	7.94µM	i	?	i	?	nt
CCN(CC)S(=O)(=O)c1cccc(NC(=O)Nc2cccc(C(F)(F)F)c2)c1	10µM	i	?	7.9µM	i	i
O=C(Nc1ccc(C(O)(C(F)(F)F)C(F)(F)F)cc1)c1ccc(Cl)c([N+](=O)[O-])c1	?	i	12.6µM[quencher]	i	?	i
COc1cccc(OCc2nc3ccccc3n2C)c1	nt	nt	i	i	i	nt
Cc1ccc(-c2cc(C(=O)Nc3ccc(S(=O)(=O)Nc4cc(C)on4)cc3)c3ccccc3n2)c(C)c1	10µM	i	i	i	i	?
O=C(COC(=O)c1cnccn1)c1ccc([N+](=O)[O-])cc1	i	i	i	?	16µM	nt
O=C1c2ccccc2C(=O)N1CCc1nc(-c2ccccn2)no1	i	i	i	i	i	i
CCc1ccc(NC(=O)Cn2cnc3nc4c(cc3c2=O)CCCC4)cc1	nt	nt	i	i	i	nt
C=C1C(=O)O[C@@H]2C[C@@H](C)[C@@H]3C=CC(=O)[C@@]3(C)[C@@H](OC(C)=O)[C@H]12	i	i	i	?	4µM	nt
O=C(OCC(=O)N1CCOCC1)c1ccccc1SCC(=O)N1CCCC1	?	i	i	i	i	i
COc1ccc(Nc2cc(C)c3cc(NC(=O)Cc4ccc(Cl)cc4)ccc3n2)cc1	nt	nt	5µM[quencher]	i	11µM	nt
Cc1ccc(C(=O)Nc2nc3ccccc3c(=O)s2)cc1	?	i	i	i	i	i
Cc1ccc(NC(=O)c2c(C)oc3ccc(O)c(CN4CCCC4)c23)c(C)c1	nt	nt	i	i	i	nt
CC(=O)Nc1ccc(N2N=C(C)C(N=Nc3ccccc3)C2=O)cc1 (stereo unspecified)	i	i	i	i	4.5µM	i
Nc1cccc(Nc2nc(OC(C(F)(F)F)C(F)(F)F)nc(OC(C(F)(F)F)C(F)(F)F)n2)c1	?	i	14.1µM[quencher]	i	i	i
COc1ccc(C(=O)c2sc3nc(-c4ccccc4)ccc3c2N)cc1OC	i	i	?	i	i	i
Cn1ccc2cc(S(=O)(=O)N3CCN(C(=O)Nc4ccccc4F)CC3)ccc21	nt	nt	i	i	i	nt
CCn1c2ccccc2c2cc(NC(=O)COC(=O)c3cccc(S(=O)(=O)NC)c3)ccc21	i	i	10µM[quencher]	i	?	?
CC(C)(C)c1ccc(C(=O)CCCSC2=C(C#N)C(c3ccco3)C3=C(CCCC3=O)N2)cc1 (stereo unspecified)	?	i	i	i	i	?
O=C(Nc1ccc(S(=O)(=O)N2CCCC2)cc1)C1COc2ccccc2O1 (stereo unspecified)	i	i	i	?	i	-90.4
CC(C)OCCCN1C=C2C(=O)C(C)(OC(=O)CCc3ccccc3)C(=O)C=C2C=C1c1ccc(C#N)cc1 (stereo unspecified)	i	22µM!	i[11.6 µM]	i[11.6 µM]	?	nt
SMILES	NPSR antag	KDM4E inh	Tau fluor counter	Tau FP inhib	Tau fibril ThT	PNC assembly inh
COc1cc(CNc2ccc(N3CCN(C(C)=O)CC3)cc2)ccc1OCc1ccc(F)cc1	i	?	i	i	?	nt
CCCOc1ccc(Br)cc1-c1cc(-c2ccc(Cl)cc2)[nH]c1-c1ccncc1	nt	?	7.94µM[quencher]	?	i	nt
COc1cc(C(=O)N(Cc2cccnc2)c2nc3cc(C)c(C)cc3s2)cc(OC)c1OC	nt	nt	i	i	i	nt
CCOC(=O)C1=C(CN2CCN(c3cccc(OC)c3)CC2)NC(=O)NC1c1ccc(OC)cc1 (stereo unspecified)	nt	nt	i	i	i	nt
CCn1c(O)c(/C=C2\C=NN=C2c2ccccc2)sc1=S	i	i	?	?	nt	nt
CC(=O)Nc1ccc(N2CCCC2)cc1	i	?	?	?	28.2µM	i
